TRPM1 prom inh – inhibitors of MITF-dependent TRPM1 promoter reporter, primary screen, cell-based, SK-MEL-5, single point, luciferase; hit rate 0.83% among 330,000; SK-MEL-5 TRPM1 promoter luciferase, 24 h; AID 488899, 2010; inhibition, % at 12.5 µM;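 active = mean inhibition across replicates of 60% or more, whatever share of single replicates reaches that level; inconclusive = some that reach 60%, reason not given; inactive = mean inhibition across replicates below 60%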
NSD2 HMT inh – NSD2 histone methyltransferase inhibitors, primary screen, biochemical, AlphaScreen, single concentration, set 2; Histone-lysine N-methyltransferase NSD2 (Homo sapiens), O96028; NSD2 peptide methylation, 120 min; inhibition, % at 12.5 µM; hit rate 0.54% among 310,000; AID 743445, 2014; in the data active = inhibition above about 50%
Target sequence (O96028 whole entry, looked up): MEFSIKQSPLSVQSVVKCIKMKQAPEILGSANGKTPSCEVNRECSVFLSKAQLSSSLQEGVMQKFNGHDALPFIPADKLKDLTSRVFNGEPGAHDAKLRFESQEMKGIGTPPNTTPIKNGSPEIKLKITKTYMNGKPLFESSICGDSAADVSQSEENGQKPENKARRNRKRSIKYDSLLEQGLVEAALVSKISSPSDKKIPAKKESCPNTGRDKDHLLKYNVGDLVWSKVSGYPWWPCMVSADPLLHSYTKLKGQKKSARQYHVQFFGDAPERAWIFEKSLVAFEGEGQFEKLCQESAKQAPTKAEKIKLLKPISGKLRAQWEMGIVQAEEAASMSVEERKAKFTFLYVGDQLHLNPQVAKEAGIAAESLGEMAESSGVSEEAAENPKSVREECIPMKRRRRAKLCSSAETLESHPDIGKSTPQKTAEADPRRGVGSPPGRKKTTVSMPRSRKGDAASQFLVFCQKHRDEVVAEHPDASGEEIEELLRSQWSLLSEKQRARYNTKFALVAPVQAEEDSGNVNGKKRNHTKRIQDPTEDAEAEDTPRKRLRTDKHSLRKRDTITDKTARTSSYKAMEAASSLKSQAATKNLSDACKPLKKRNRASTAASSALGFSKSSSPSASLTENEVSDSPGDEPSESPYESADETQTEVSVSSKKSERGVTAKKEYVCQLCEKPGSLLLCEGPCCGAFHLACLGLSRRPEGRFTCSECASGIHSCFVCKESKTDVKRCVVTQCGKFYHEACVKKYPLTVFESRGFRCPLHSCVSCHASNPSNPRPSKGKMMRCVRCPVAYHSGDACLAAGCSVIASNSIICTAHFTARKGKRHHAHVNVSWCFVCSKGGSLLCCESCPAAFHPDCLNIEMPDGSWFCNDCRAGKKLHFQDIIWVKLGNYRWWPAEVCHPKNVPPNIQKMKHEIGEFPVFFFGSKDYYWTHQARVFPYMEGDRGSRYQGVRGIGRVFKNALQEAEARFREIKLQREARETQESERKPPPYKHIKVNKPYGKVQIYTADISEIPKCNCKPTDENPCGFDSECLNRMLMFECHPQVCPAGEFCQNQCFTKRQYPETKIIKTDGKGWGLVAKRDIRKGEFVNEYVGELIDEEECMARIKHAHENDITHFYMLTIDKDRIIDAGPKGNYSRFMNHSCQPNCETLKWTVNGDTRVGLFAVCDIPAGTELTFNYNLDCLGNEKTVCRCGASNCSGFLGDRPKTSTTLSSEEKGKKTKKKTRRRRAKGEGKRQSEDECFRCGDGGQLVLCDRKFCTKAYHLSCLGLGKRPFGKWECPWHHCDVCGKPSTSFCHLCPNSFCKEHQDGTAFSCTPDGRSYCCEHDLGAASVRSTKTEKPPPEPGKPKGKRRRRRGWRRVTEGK
PfHsp90 set2 – growth inhibition of PfHsp90-expressing yeast, primary screen, antimalarial PfHsp90 inhibitor project, S. cerevisiae, BacTiter-Glo luminescence, single point, set 2; AID 504621, 2011; inhibition, % at 9.4 µM; BacTiter-Glo ATP, 48 h; yeast lacking PDR1 and PDR3 efflux regulators; hit rate 0.32% among 310,000;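 active = every replicate shows inhibition above about 80%, whatever the replicate mean, limit read from the data; inconclusive = mean inhibition reaches the set limit but some replicate falls short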;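 also: 0% = DMSO neutral controls and 100% = 20 µM radicicol positive controls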
MITF act – activators of MITF-driven TRPM1 promoter reporter, primary screen, cell-based, SK-MEL-5, luciferase, single point | SK-MEL-5 TRPM1-promoter luciferase, 24 h; % of positive control, neutral wells = 0 | activation, % at 12.5 µM | hit rate 0.75% among 300,000 | AID 588334, 2011;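 active = mean activation of at least 80% with every replicate also reaching 80%; inconclusive = mean reaches 80% but some replicate falls short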;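 also: 0% = neutral control wells and 100% = parthenolide positive control wells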
Glyco luc inh – increase of ERlucT glycosylation luciferase signal, primary screen, N-linked glycosylation inhibitor project, D54 ERlucT cells, luminescence, set 2. D54 ERlucT glycosylation luciferase reporter, 24 h; percent of 100 nM tunicamycin response. reporter increase, % at 12.5 µM. hit rate 0.23% among 360,000. AID 588692, 2011;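 active = mean luciferase reporter signal, scaled so untreated is 0 and the glycosylation-blocking control 100, at or above a set limit in every replicate; inconclusive = mean reaches the limit but not every replicate does; inactive = mean below the limit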;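 also: luciferase carries N-glycosylation sites so blocking glycosylation raises the light; 0% = median of neutral control wells and 100% = median of 100 nM tunicamycin wells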
Wnt act – Wnt/beta-catenin pathway activators, primary screen, cell-based, plate reader, single point; AID 743398, 2014; hit rate 1.2% among 300,000; activation, % at 9.35 µM; Wnt/beta-catenin reporter cell assay, activator; in the data active = activation above about 30%, passing the limit was not always enough; inconclusive = no clear call, values can overlap the other calls;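 also: 0% = neutral control wells and 100% = positive control wells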
* hit, by the source's call; u = inconclusive; x = no result given. A selection: hits, their analogues and other compounds. The true share with any hit is near 2.9%.

SMILES | TRPM1 prom inh | NSD2 HMT inh | PfHsp90 set2 | MITF act | Glyco luc inh | Wnt act
CCCN(Cc1nnc(-c2cccs2)o1)C(=O)CN1C(=O)NC2(CCC(C)CC2)C1=O (stereo unspecified) | 0 | -4 | -6 | 3 | 1 | 1
COc1ccc(C(=O)CSc2nnc(-c3ccco3)n2C)cc1 | -7 | 2 | 27 | 11 | 7 | 0
COC(=O)c1ccc(Nc2cc(C)nc3ccc(C)cc23)cc1 | 76* | -5 | 1 | -76 | -4 | -9
Cc1c(C(=O)/C=C/N(C)C)nnn1-c1ccc(Cl)c(Cl)c1 | -42 | -1 | -34 | x | 0 | 48*
CCn1cc(S(=O)(=O)Nc2ccc(C)c(Cl)c2)cn1 | 7 | 0 | -21 | -6 | -1 | -3
Cc1[nH]c2c(ccc3ccccc32)c1C1C(CCN)C1(C)C (stereo unspecified) | 71* | 12 | x | x | -3 | -9
N/C(=N\OC(=O)c1ccccc1Br)c1cccc([N+](=O)[O-])c1 | -66 | 3 | -21 | 65 | -14 | 43*
O=C(NCc1ccccc1)C1=C[C@H](C2CC2)C[C@H](OCCCCO)O1 | 1 | x | -4 | -2 | 1 | -2
CC1CN(C(=O)c2cccc(COc3ccccc3Cl)c2)CC(C)O1 (stereo unspecified) | -43 | -2 | 8 | 46 | 0 | 29
CN(C)c1ccc(/C=C2\c3ccccc3C(=O)N2c2ccccc2)cn1 | x | x | x | x | -2 | 2
O=C(COc1ccccc1[N+](=O)[O-])Nc1cccnc1 | -54 | 20 | -2 | 61 | 1 | u
CC(=O)Nc1cccc(-c2csc(Nc3ccc(C)cn3)n2)c1 | -117 | 0 | -5 | 119* | -13 | x
Oc1c(C=Nc2ccc(Cl)cn2)sc2ccccc12 | -41 | 2 | -13 | 46 | -2 | 46*
CCn1c(SCC(=O)N/N=C/c2cccc(Oc3ccccc3)c2)nnc1-c1ccccc1 | x | 1 | x | x | x | x
COc1ccc(-n2ncc3c(=O)n(CC(=O)Nc4ccc5c(c4)OCCO5)cnc32)cc1 | 5 | -2 | 0 | 0 | -4 | -1
Cc1cccc(C)c1NC(=O)C(c1ccccc1OC(F)(F)F)N1CCN(c2ccc(F)cc2)CC1 (stereo unspecified) | x | x | x | x | -6 | 0
CC1(C)CC(=O)c2cnc(NC3CC3)nc2C1 | -8 | 16 | 0 | 14 | 0 | -4
COC(=O)c1ccc(NC(=O)Nc2ccc(OC)cc2)cc1 | -31 | -1 | -15 | 33 | 2 | 1
CC(C)(C)c1ccc(-c2nnc(N)o2)cc1 | -29 | -3 | 13 | 32 | -1 | 42*
Nc1ccc(Oc2ccccc2-c2ccccc2)cc1 | 66* | x | 8 | x | -1 | -1
COc1ccc(CNCCC(c2ccc(OC)cc2)c2ccccc2OC)cc1 (stereo unspecified) | 20 | 6 | -12 | -19 | -1 | 2
CC(=NNc1nc2ccccc2s1)c1ncccn1 | 35 | 2 | 115* | -33 | -13 | 75*
O=C(CCn1nnc2ccccc21)N1CCN(c2ccc(F)cc2)CC1 | x | 0 | x | x | x | x
Cc1cc(C)cc(OCc2nnc(N)s2)c1 | -1 | -1 | 6 | 0 | 2 | 2
Cc1ccc(S(=O)(=O)NC2=C(N3CCN(Cc4ccccc4)CC3)C(=O)c3ccccc3C2=O)cc1 | 41 | 40 | -18 | -39 | 65* | x
SMILES | TRPM1 prom inh | NSD2 HMT inh | PfHsp90 set2 | MITF act | Glyco luc inh | Wnt act
Cc1ccc(-c2nnc3n2N=C(c2ccc(Br)cc2)CS3)cc1 | -16 | x | -5 | 17 | -2 | -4
COc1ccc(-c2cc3c(=O)n(CC(=O)NCCCN4CCC(Cc5ccccc5)CC4)ncn3n2)cc1 | 71* | -4 | -28 | -68 | -16 | 11
CC(C)(C)c1ccc(C(=O)NCCCN2CCN(CCCNC(=O)c3ccc(C(C)(C)C)cc3)CC2)cc1 | 90* | 1 | 3 | -89 | -9 | -11
Cn1cncc1C#Cc1ccc2cc(CCO)oc(=O)c2c1 | -26 | x | 8 | 23 | 0 | 0
O=C(Nc1ccc2c(c1)CCC2)Nc1ccc2c(c1)OCO2 | -55 | -3 | 5 | 64 | -3 | 50*
CC(=O)c1cccc(NC(=O)NCc2ccc3c(c2)OCO3)c1 | -11 | -1 | -34 | 8 | -2 | 2
Cc1ccc2nc(SCC(=O)Nc3ccccc3N3CCOCC3)c(C#N)cc2c1 | 25 | 6 | -20 | -24 | 12 | x
O=[N+]([O-])c1ccc(Cl)c(S(=O)(=O)Nc2cccc(-c3ccc(N4CCOCC4)nn3)c2)c1 | -81 | 4 | 0 | 86* | -1 | 10
CCN(CC)c1ccc(C(=O)NNC(=O)CN2C(=O)NC(C)(c3ccccc3)C2=O)cc1 (stereo unspecified) | -13 | 2 | -15 | 14 | 0 | 1
COCCN(C(=O)CCC(=O)Nc1cc(C)on1)C(C(=O)NC1CCCC1)c1ccccc1C (stereo unspecified) | 14 | 1 | 11 | -16 | -1 | 1
CC(C)c1ccc(N=C2N=C(N)c3ccccc32)cc1 | -2 | -15 | 11 | -1 | -8 | 49*
CC1(C)OCC(N)(CO)CO1 | x | 4 | x | x | 2 | 0
O=C(N/N=C\c1cc(Br)ccc1O)c1ccc(S(=O)(=O)N2CCCCC2)cc1 | 74* | 2 | -4 | -72 | -11 | 0
Cc1ccc(NC(=O)c2nc(S(=O)(=O)Cc3ccccc3C)ncc2Cl)cc1C | 78* | x | -14 | -79 | 0 | -11
Oc1[nH]c(=S)sc1C=C1N=c2ccccc2=N1 | -14 | 6 | 0 | x | 2 | 42*
COC(=O)[C@]12C[C@H](CC(=O)NCCc3ccccc3OC)C(=O)N(Cc3ccc4c(c3)OCO4)C1=C[C@H](COCc1ccccc1)O[C@@H]2C | x | x | x | x | x | -5
COC(=O)c1c(C)[nH]c(C(=O)OCC(=O)N(CC(C)C)c2c(N)n(Cc3ccccc3)c(=O)[nH]c2=O)c1C | 0 | 0 | -4 | 1 | -3 | -7
Cn1c(N)c(C(=O)Nc2ccc3ccccc3c2)sc1=S | -103 | 0 | 15 | 107* | 1 | x
Cc1ccc(C(=O)O/N=C(\N)Cc2ccc([N+](=O)[O-])cc2)c(Cl)c1 | 0 | 2 | 0 | x | 7 | -4
COc1cccc(S(=O)(=O)N(C)C[C@@H]2Oc3ncc(Br)cc3C(=O)N([C@H](C)CO)C[C@@H]2C)c1 | x | x | x | x | x | -1
O=C(NCc1ccccc1)C1Cc2c(-c3cccc(F)c3)ccnc2O1 (stereo unspecified) | x | -1 | x | x | 35* | x
N#Cc1ccccc1CSc1nc(N)cc(N)n1 | 1 | -3 | 3 | x | 0 | -2
C(=C\n1nnc2ccccc21)/c1ccccn1 | -41 | x | 4 | 42 | -12 | 34*
O=C(COc1ccccc1F)N/N=C1\CCCc2ccccc21 | -67 | -3 | x | 71 | -1 | 33*

Bioassay records as filed in PubChem.
